In all, about 16,000 compounds went through this assay and about 2,600 (16%) were called active. Roughly 20% stayed inconclusive and do not appear here. The list is a sample of the results. A number with no mark means an inactive call. Calls follow the shape of the dose curve; as a rule, active = well fitted curve in the direction sought with a large enough effect; inconclusive = small, poorly fitted or top-dose-only effect, or effect the other way; inactive = no such curve, though single readings can be large or run the other way.
Target: Cytochrome P450 2D6 (Homo sapiens) (UniProt P10635)
Experiment: Cytochrome panel assay with activity outcomes
Settings: recombinant CYP, pro-luciferin dealkylation, luminescence, p450-cyp2d6; series mostly up to 57.1 µM; activity, negative = inhibition: at the top concentration
% is scaled to controls: 0 for no effect and ±100 for the full control effect.

Sequence of Cytochrome P450 2D6 (Homo sapiens) (P10635 whole entry, looked up): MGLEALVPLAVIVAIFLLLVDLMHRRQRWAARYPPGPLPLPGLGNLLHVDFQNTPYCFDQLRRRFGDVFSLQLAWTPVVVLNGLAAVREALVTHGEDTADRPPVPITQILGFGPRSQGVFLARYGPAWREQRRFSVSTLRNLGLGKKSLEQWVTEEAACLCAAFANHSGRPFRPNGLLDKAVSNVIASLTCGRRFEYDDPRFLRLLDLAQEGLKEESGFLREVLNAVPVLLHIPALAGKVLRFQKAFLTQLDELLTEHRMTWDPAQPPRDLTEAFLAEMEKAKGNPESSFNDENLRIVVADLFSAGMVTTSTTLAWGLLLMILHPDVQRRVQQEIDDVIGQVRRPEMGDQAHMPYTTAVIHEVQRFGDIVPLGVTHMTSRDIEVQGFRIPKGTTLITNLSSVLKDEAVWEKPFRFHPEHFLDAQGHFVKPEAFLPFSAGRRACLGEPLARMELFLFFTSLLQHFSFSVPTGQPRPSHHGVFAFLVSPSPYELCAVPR

First: O=C(NC1(C(F)(F)F)NC(=O)N(Cc2cccnc2)C1=O)c1ccccc1 (stereo unspecified)
Second: Cc1[nH]n(-c2ccccc2)c(=O)c1CCOC(=O)c1ccc(C(F)(F)F)cc1
The “activity, negative = inhibition” value of the first is lower: -26% for the first, -16% for the second.

First: CC(C)(C)NC(=O)Cn1nnc(-c2ccccc2NC(=O)c2cnccn2)n1
Second: Cc1cc(C)cc(-n2nnc(C(=O)NCc3ccccc3Cl)c2N)c1
The “activity, negative = inhibition” value of the first is higher: 11.1% for the first, -18.7% for the second.

Compared with `CC(=O)Nc1ccc(NC2=Nc3ccccc3N3C2=Nc2c(c(C)nn2-c2ccccc2)C3c2ccccc2)cc1` (stereo unspecified), `CCOC(=O)c1nn(-c2ccccc2)c(-c2ccccc2)c1C(=O)c1ccccc1` is lower in “activity, negative = inhibition” value: -0.731% for the first, -17.8% for the second.

First: Cc1nn(Cc2ccc(Cl)cc2Cl)c(C)c1NC(=O)c1sc2ccccc2c1Cl
Second: CSc1c(-c2ccccc2)nc2ccc(Cl)cc2c1C(=O)O
The “activity, negative = inhibition” value of the first is lower: -13% for the first, 0.481% for the second.

Compared with `C=CCc1cccc2cc(C(=O)N(CC)CC)c(=O)oc12`, `CCN(CC)CCCN(Cc1cc2ccc(C)c(C)c2[nH]c1=O)C(=O)NC1CCCCC1` is lower in “activity, negative = inhibition” value: -3.73% for the first, -20.3% for the second.

Going from `CCOC(=O)c1ccc(N/C=C/C(=O)c2ccc(OC)cc2)cc1` to `CCN(C(=O)CSc1nc2cc(C(=O)OC)ccc2c(=O)n1Cc1ccco1)c1cccc(C)c1`, the “activity, negative = inhibition” value falls from -2.63% to -23.1%.

First: Cn1c(=O)c(-c2cccs2)nc2cnc(Oc3ccccc3)nc21
Second: COc1ccc(-n2c(=O)c(-c3cccs3)nc3cnc(Oc4ccccc4)nc32)cc1
The “activity, negative = inhibition” value of the first is higher: 1.93% for the first, -0.534% for the second.

First: NC(=O)NC(=O)CSc1nnc(-c2ccco2)n1Cc1ccccc1
Second: Cc1ccc(Cn2ccc(NC(=O)c3cc4nc(-c5ccco5)cc(C(F)(F)F)n4n3)n2)cc1
The “activity, negative = inhibition” value of the first is lower: -6.49% for the first, 5.06% for the second.

Compared with `O=C(NC1CCCC1)c1cnn2c(C(F)(F)F)cc(-c3ccco3)nc12`, `COc1ccc(-c2cc(C(F)(F)F)n3ncc(C(=O)NCC4CCCO4)c3n2)cc1OC` (stereo unspecified) is higher in “activity, negative = inhibition” value: -5.58% for the first, 3.76% for the second.

First: O=c1/c(=C\c2ccc(O)cc2)sc2n1C(c1ccccc1)C(c1ccccc1)=NN=2 (stereo unspecified)
Second: O=C1CN(c2nc(-c3ccccc3)c3cc(Br)ccc3n2)c2ccccc2N1
The “activity, negative = inhibition” value of the first is higher: 2.11% for the first, -28.2% for the second.

First: COc1cccc(-c2nnc3n2N=C(C(C)(C)C)CS3)c1
Second: Cc1nc(-c2cccnc2)sc1C(N)=O
The “activity, negative = inhibition” value of the first is lower: -19% for the first, 8.45% for the second.

Compared with `CN(C)c1nc(NCc2ccccc2)nc(N/N=C/c2ccc(Cl)cc2Cl)n1`, `Cc1ccc(Oc2nnc(-c3ccccc3)cc2C#N)cc1` is higher in “activity, negative = inhibition” value: -14% for the first, 7.73% for the second.

Going from `CCCCNc1nc(-c2ccccc2)c(C(=O)OCC)cc1C#N` to `CCn1c(=O)c2[nH]c(-c3ccccc3)nc2n(CC)c1=O`, the “activity, negative = inhibition” value rises from -13.6% to 3.55%.

Compared with `Cc1ccc(-n2c(=O)[nH]cc(C(=O)N3CCc4ccccc43)c2=O)cc1`, `Cc1ccc(OC(=O)c2ccc(N3CCOCC3)c([N+](=O)[O-])c2)cc1` is lower in “activity, negative = inhibition” value: 3.82% for the first, -15.1% for the second.

Compared with `Cc1nc2cncnc2n(C2CC2)c1=O`, `Cn1c(=O)c(-c2ccc(F)cc2)nc2cnc(Oc3ccccc3)nc21` is higher in “activity, negative = inhibition” value: -3.46% for the first, 1.71% for the second.

Going from `COc1ccc(Oc2ncc3nc(-c4cccc(C#N)c4)c(=O)n(Cc4cccc(OC)c4)c3n2)cc1` to `CCOc1ccc(-c2c(=O)n(OCc3ccccn3)c3ccccc3[n+]2[O-])cc1`, the “activity, negative = inhibition” value falls from -1.33% to -21.6%.

First: O=C(O)c1nn(-c2ccccc2)ccc1=O
Second: Nc1nnc(C(c2ccccc2)c2ccccc2)s1
The “activity, negative = inhibition” value of the first is higher: 2.59% for the first, -4.84% for the second.

Compared with `Cc1cc(C)cc(-n2c(O)c(C=NC3CCS(=O)(=O)C3)c3ccccc3c2=O)c1` (stereo unspecified), `COc1ccc(-c2cc(C3CCN(c4ccc(C(C)=O)cc4[N+](=O)[O-])CC3)[nH]n2)cc1` is lower in “activity, negative = inhibition” value: 15.4% for the first, -6.96% for the second.

Going from `CCCCOC(=O)Nc1ccccc1C(=O)OC` to `CCCCC(=O)Nc1sc2c(c1C(=O)OCC)CCC(C=O)=C2Cl`, the “activity, negative = inhibition” value falls from -3.17% to -29.2%.

Going from `Cc1ccc(C)c(Nc2nc3nonc3nc2N2CCOCC2)c1` to `O=C(/C=C/c1ccco1)NC(=S)Nc1ccc(N2CCOCC2)c(Cl)c1`, the “activity, negative = inhibition” value rises from -9.71% to 2.74%.

Going from `COCCNC(=O)CSc1nc2cc(OC)c(OC)cc2c(=O)n1Cc1ccco1` to `COc1ccc(N2CCN(Cc3nc4c(c(=O)n(C)c(=O)n4C)n3CC(C)=O)CC2)cc1`, the “activity, negative = inhibition” value rises from -20.3% to 0.904%.

Going from `O=C(NN=C1C2CC3CC(C2)CC1C3)c1ccncc1` to `CC(=O)NC1(c2cccc(F)c2)CCN(CC(=O)NC(C)C)CC1`, the “activity, negative = inhibition” value rises from 10% to 18.6%.

Going from `COC(=O)[C@@]1(Cc2ccccc2)[C@H]2c3cc(C(=O)N4CCCC4)[nH]c3C[C@H]2CN1C(=O)c1ccccc1` to `CC(Cc1ccccc1)N/C=C1\CC(=O)NC1=O` (stereo unspecified), the “activity, negative = inhibition” value rises from -16.7% to 8.16%.

First: O=C1CCCCC(=O)c2ccccc2N1
Second: CCOC(=O)c1c(NC(=O)c2c(C)noc2C)sc2c1CCCCC2
The “activity, negative = inhibition” value of the first is lower: -11.6% for the first, -6.35% for the second.

Compared with `N#C[C@H](Cc1ccc(O)cc1)c1ccc(O)cc1`, `CCOC(=O)c1c(NC(=O)Cn2cc([N+](=O)[O-])cn2)sc2c1CCC2` is lower in “activity, negative = inhibition” value: -1.28% for the first, -8.46% for the second.

`CCNC(=S)N1CC(C)OC(C)C1` (stereo unspecified) was tested, and the “activity, negative = inhibition” value was -0.0504%.

In the case of `CCOC(=O)c1ccc(N)cc1`, the “activity, negative = inhibition” value is reported as -7.44% [at 25.6 µM].

`CCOC(=O)c1ccc(OC(=O)CCCCCN=C(N)N)cc1` was tested, and the AC50 was 316 nM (active).
In the case of `FC(F)(F)c1cc(-c2ccco2)nc(NCCc2ccccc2)n1`, the AC50 is reported as 5010 nM (active).
With `N#Cc1ccccc1/C=N/Nc1nc(-c2ccccc2)c2cc(Cl)ccc2n1` the AC50 was 178 nM (active).
For `Cc1ccc2nc(N/N=C/c3ccccc3C#N)nc(-c3ccccc3)c2c1`, the AC50 was 1260 nM (active).
With `CCC(Sc1nc2cc3c(cc2c(=O)n1Cc1ccco1)OCO3)C(=O)Nc1cccc(OC)c1` (stereo unspecified) the AC50 was 3160 nM (active).
With `N#Cc1nc(COc2ccccc2Cl)oc1NCc1ccco1` the AC50 was 2820 nM (active).
With `O=C1Cc2c([nH]c3ccc(Br)cc23)-c2ccccc2N1` the AC50 was 398 nM (active).
For `CCOC(=O)c1c(NC(=O)CSc2nnc(C)s2)sc2c1CCCCC2`, the AC50 was 7940 nM (active).
With `COC(=O)c1ccc(N2CCN(CC(=O)c3ccc(-c4ccccc4)cc3)CC2)c([N+](=O)[O-])c1` the AC50 was 12600 nM (active).

Going from `Cc1[nH]c(N)nc(=S)c1CCCNc1ccccc1` to `c1ccc(NN(Cc2cnccn2)c2ccccc2)cc1`, the activity, negative = inhibition falls from -8.46% [at 11.4 µM] to -16.2% [at 11.4 µM].

First: CCOC(=O)CCCN
Second: CC/C=C\CC[C@H](OC(=O)c1ccc(Br)cc1)C1=CCCCC1=O
The activity, negative = inhibition of the first is higher: 5.1% [at 11.4 µM] for the first, -1.66% [at 11.4 µM] for the second.

`O=C(O)C[n+]1ccccc1` showed an activity, negative = inhibition of -8.09% [at 11.4 µM].

From PubChem BioAssay AID1851 (National Center for Advancing Translational Sciences (NCATS), 2009)
